# In the library only some 17% were active in any assay of this set; here they are far more common.
# HT1080NT lethal = qHTS for induction of synthetic lethality in tumor cells producing 2HG: qHTS for the HT-1080-NT fibrosarcoma cell line | HT-1080-NT fibrosarcoma viability, CellTiter-Glo ATP luminescence, 48 h | Potency, µM (series often up to 46.1 µM), hits mostly cytotoxic | actives 1.6% (n = 360,000) | AID 686970, 2013;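 note: NT is the 2HG producing partner of a matched IDH1 knockdown line; nearly all actives have a fitted effect of over 55% in size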
#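 Viability of the 2HG-overproducing fibrosarcoma line after 48 hours of compound exposure at 37 degrees C was determined by luminescence with CellTiter-Glo, and concentration-effect curves were then fitted and categorized.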
# TDP1 cell noCPT = qHTS for Inhibitors of human tyrosyl-DNA phosphodiesterase 1 (TDP1): qHTS in cells in absence of CPT; DT40 Tdp1-/- hTDP1 cells, no CPT, ATP luminescence, 48 h; Potency, µM (titrated, usually from 46.2 µM), actives largely listed as inhibitors; actives 15% (n = 420,000); AID 686978, 2013; note: nearly all actives have a fitted effect of over 55% in size
#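 DT40 Tdp1-/-;hTDP1 cells, no CPT (DMSO vehicle only), 400 cells/well; compounds pin-transferred; ≥48 hr, 37 °C; CellTiter-Glo 30 min RT dark, luminescence read.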
# TDP1 cell CPT = qHTS for Inhibitors of human tyrosyl-DNA phosphodiesterase 1 (TDP1): qHTS in cells in presence of CPT; chicken DT40 Tdp1-/-;hTDP1 cells + 20 nM CPT, ATP luminescence, 48 h; Potency, µM (highest dose often 46.2 µM), hits mostly inhibitors; actives 12% (n = 420,000); AID 686979, 2013; note: nearly all actives have a fitted effect of over 55% in size
#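 Chicken DT40 Tdp1-/- cells complemented with human TDP1, 400 cells/well, exposed to compounds plus 20 nM camptothecin for at least 48 h at 37 C; viability read as ATP content by CellTiter-Glo luminescence.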
# HepG2 viability = qHTS for Inhibitors of TGF-b: Cytotox Counterscreen. HepG2 CAGA-GFP viability, ATP luminescence, 18 h. Potency, µM (doses to about 46.1 µM), most hits filed as cytotoxic. actives 0.76% (n = 410,000). AID 588856, 2011
#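 HepG2 CAGA-GFP cells (1000/well, DMEM with 1% FBS) received compound, then TGF-beta at 500 pg/mL final, and were incubated 18 hours at 37 degrees C. Viability was read by CellTiter-Glo luminescence. Media-only wells were set as complete cell-killing and DMSO as no toxicity.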
# TGFb SMAD3 inh = qHTS for Inhibitors of TGF-b | HepG2 CAGA-GFP TGF-b/SMAD3 reporter, GFP fluorescence, 18 h; TGF-beta stimulated, 500 pg/mL final | Potency, µM (titrated, usually from 46.1 µM), most hits filed as inhibitors | actives 1.2% (n = 410,000) | AID 588855, 2011; note: nearly all actives have a fitted effect of over 65% in size
#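 Per well, imaged GFP fluorescence of HEPG2 CAGA-GFP cells gives the signal; cells get compound, then TGF-beta (500 pg/mL final), 18 h at 37 degrees C; %Activity versus -TGF-beta and +DMSO controls.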
# HT1080 IDH1KD tx = qHTS for induction of synthetic lethality in tumor cells producing 2HG: qHTS for the HT-1080-IDH1KD cell line; HT-1080 IDH1 knockdown viability, ATP luminescence, 48 h; Potency, µM (highest dose often 46.1 µM), usual class: cytotoxic; actives 2% (n = 360,000); AID 686971, 2013
#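 CellTiter-Glo luminescence after 48 h compound exposure at 37 degrees C of IDH1-knockdown HT-1080 cells in 5% FBS RPMI. %Activity scaled between DMSO wells and cell-free media wells, with curves fitted and assigned curve classes.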
# A number is an active result; 0 = inactive; ? = inconclusive; - = no result shown. Calls come from the whole dose curve; as a rule, active = well fitted curve in the direction sought with a large enough effect; inconclusive = small, poorly fitted or top-dose-only effect, or another doubt; inactive = no such curve, though single readings can be large; an effect the other way counts as inactive or inconclusive.
SMILES,HT1080NT lethal,TDP1 cell noCPT,TDP1 cell CPT,HepG2 viability,TGFb SMAD3 inh,HT1080 IDH1KD tx
CCOCCCNC(=S)N1CCC(C(=O)c2ccc(C)cc2)CC1,0,?,18.4µM,0,0,0
C=C1C2CC[C@@]3(C)C(c4ccoc4)OC(=O)C[C@@]13OC1CC(=O)C(C)(C)C(CC(=O)OC)[C@]12C (some centres undefined),-,0,0,-,-,-
Cc1ccc(-c2nc(C(=O)NCc3ccccc3Cl)c3n2CCCCC3)cc1,-,-,-,0,?,-
COc1cccc(C(=O)NCCS(=O)(=O)N2CCc3ccccc3C2)c1,0,0,0,0,0,0
COc1cc(/C=C2\C=Cc3ccccc32)ccc1N(C)C,-,?,?,0,0,-
Oc1cccc(Nc2c3ccccc3nc3ccccc23)c1,?,1.8µM,1.2µM,0,?,?
COc1cc(C(=O)Nc2cc3c(cc2N2CCCCC2)n(C)c(=O)n3C)cc(OC)c1OC,?,14.6µM,20.6µM,0,0,0
CCN(CC)C(=O)Cn1cnc2sc(C(=O)Nc3cc(OC)c(OC)c(OC)c3)c(C)c2c1=O,0,12µM,?,0,0,0
O=C(Nc1ccc(-c2csc(Nc3ccccc3)n2)cc1)c1cccc(C(F)(F)F)c1,?,4.1µM,2.9µM,0,?,?
Cc1ccc(-c2csc(NC(=O)c3cccc([N+](=O)[O-])c3)n2)cc1,0,0,0,0,0,0
CCCCCCN1C[C@H](O)[C@@H](n2cc(-c3ccc(F)cc3)nn2)C[C@@H]1c1ccccc1,?,21µM,21µM,0,?,?
COCCNC(=O)c1sc2ncn(CC(=O)Nc3ccc(C)c(Cl)c3)c(=O)c2c1C,0,13µM,?,0,0,0
CC12CN3CC(C)(CN(C1)C3c1ccc3c(c1)OCO3)C2=O (centres undefined),0,0,0,0,0,0
COc1ccc(-c2nc(C#N)c(NCCCn3ccnc3)o2)cc1OC,0,0,0,0,0,0
Cc1noc(C)c1COc1ccc(C(=O)NNC(=O)c2ccccc2)cc1,?,4.61µM,5.17µM,0,0,14.6µM
O=C(CNC(=O)c1ccc(Cl)c([N+](=O)[O-])c1)NCC1CCCO1 (centres undefined),0,0,?,0,0,0
COc1ccc(C2CC(C(F)(F)F)n3nc(C(=O)NCc4c(C)nn(C)c4C)c(Cl)c3N2)cc1 (centres undefined),?,5.17µM,1.3µM,0,?,0
COc1cc(/C=N/NC(=O)NC23CC4CC(CC(C4)C2)C3)ccc1OCC(N)=O,0,8.2µM,?,0,0,0
Cc1ccccc1C(OCC(O)CN1CCN(CCO)CC1)c1ccccc1 (centres undefined),0,0,0,0,0,0
Cc1ccc(NC(=O)Nc2nnc(SCC(=O)N(C(C)C)C(C)C)s2)cc1,-,16µM,18µM,0,0,-
Cc1cc(C)cc(NC(=O)Nc2ccccc2N2CCCCC2)c1,0,16µM,?,0,0,0
Fc1cccc(NC(=S)NCc2ccc(Cl)cc2)c1,0,?,?,0,0,0
COc1ccc(C=NNC(=S)NC23CC4CC(CC(C4)C2)C3)cc1OC,0,?,?,0,0,0
CCC(C)n1c(SCC(=O)Nc2cc(C(C)(C)C)nn2-c2ccccc2)nc2ccccc2c1=O (centres undefined),0,26µM,?,0,?,0
COc1cccc(-c2cc(C(=O)Nc3c(C)nn(Cc4ccccc4Cl)c3C)no2)c1,-,13µM,9.2µM,0,?,-
O=C(O)CSc1nc(-c2ccccc2)nc2c1oc1ccccc12,0,0,0,0,0,0
CCCCNC(=O)c1onc(CSc2ccc(Cl)cc2)c1C(=O)NCCCC,0,?,?,0,?,0
Cc1nc(N2CCCCCC2)c2ccccc2n1,0,20.6µM,?,0,?,0
CCN(CC)c1nn2c(=O)c(C(=O)NCCc3ccccc3C)cnc2s1,-,?,16.4µM,0,0,-
O=C(c1ccc2c(c1)OCO2)[C@@H]1[C@@H]2C(=O)N(C3CCCCC3)C(=O)[C@@H]2C2c3ccccc3C=CN21 (some centres undefined),0,16µM,?,0,0,0

# Source: PubChem BioAssay (National Center for Advancing Translational Sciences (NCATS))
